Screens as filed in PubChem BioAssay.
This is one part of a sample in which hits are shown more often than they occur.
Giardia FBPA inh-1: qHTS Assay for Inhibitors of Fructose-1,6-bisphosphate Aldolase from Giardia Lamblia; purified Giardia FBPA; Potency, µM (doses to about 59.6 µM), for the others: at the highest dose activity, negative = inhibition, most hits filed as inhibitors; 290,000 compounds, 0.71% hits; further: nearly all actives have a fitted effect of over 55% in size
Target sequence (A8B2U2 whole entry, looked up): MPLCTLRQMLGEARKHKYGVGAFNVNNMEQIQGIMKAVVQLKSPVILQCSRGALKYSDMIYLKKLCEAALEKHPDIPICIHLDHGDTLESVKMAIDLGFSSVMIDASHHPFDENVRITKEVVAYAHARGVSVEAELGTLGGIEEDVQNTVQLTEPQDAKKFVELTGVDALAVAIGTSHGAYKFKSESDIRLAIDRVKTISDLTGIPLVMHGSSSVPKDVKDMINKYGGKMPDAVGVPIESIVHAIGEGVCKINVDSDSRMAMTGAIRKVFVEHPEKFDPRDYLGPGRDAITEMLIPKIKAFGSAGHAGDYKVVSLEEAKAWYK
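40 nM FBPA preincubated 10 min at RT with compound (up to 57.5 uM final), then substrate plus GAPDH/TPI/NAD/arsenate coupling and diaphorase/resazurin added. Fluorescence read after 20 min at RT, 525/598 nm.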
Cruzain inh noDet: qHTS Assay for Promiscuous and Specific Inhibitors of Cruzain (without detergent). 200,000 compounds, 2.3% hits. purified cruzain, Z-FR-AMC fluorescence, no detergent. Potency, µM, for inactives: max response, negative = inhibition, most hits filed as inhibitors;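 further: plate controls were enzyme without inhibitor for no effect and buffer without enzyme for full effect; nearly all actives have a fitted effect of over 40% in size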
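Purified cruzain at 1.5 nM, pre-incubated 15 min with compound at room temperature in 100 mM sodium acetate pH 5.5, 5 mM DTT, 0.00005% Triton X-100. Reaction started with 2 uM Z-FR-AMC; AMC fluorescence increase over 60 s gives rate.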
Cruzain Triton: qHTS Assay for Promiscuous and Specific Inhibitors of Cruzain (with detergent); Cruzipain (Trypanosoma cruzi), P25779; purified cruzain, Z-FR-AMC fluorescence, 0.01% Triton; Potency, µM, for inactives: max response, negative = inhibition, usual class: inhibitors; 200,000 compounds, 0.43% hits; AID 1478, 2009;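 further: plate controls were neutral wells for no effect and buffer without enzyme for full effect; nearly all actives have a fitted effect of over 40% in size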
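In this qHTS format, compounds are incubated with 1.5 nM cruzain for 15 min at room temperature before 2 uM Z-FR-AMC is added. Release of AMC is followed at 360/450 nm, and progress is taken as the 60 s fluorescence difference.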
Giardia growth: qHTS Assay for Inhibitors of Fructose-1,6-bisphosphate Aldolase from Giardia Lamblia: Giardia lamblia growth inhibition. Potency, µM (doses to about 57.5 µM), for inactives: at the highest dose activity change, negative = inhibition, hits mostly inhibitors. 1,500 compounds, 5% hits. Giardia lamblia trophozoite growth inhibition. shares compounds with Giardia FBPA inh-1;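 further: trophozoites exposed to compound for 48 h at 37 °C; nearly all actives have a fitted effect of over 70% in size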
Mammal cell tox: qHTS Assay for Inhibitors of Fructose-1,6-bisphosphate Aldolase from Giardia Lamblia: Mammalian cellular toxicity | shares compounds with Giardia FBPA inh-1 | mammalian cell viability counter-screen, qHTS | Potency, µM (top dose mostly 57.5 µM), without a hit: at the highest dose viability change, negative = toxicity, hits mostly inhibitors | 1,500 compounds, 4% hits;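 further: Chinese hamster ovary cells used as mammalian cytotoxicity surrogate; viability measured as cellular ATP by luminescence; compound exposure lasted 48 h before reading; nearly all actives have a fitted effect of over 60% in size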
Giardia FBPA inh-2: qHTS Assay for Inhibitors of Fructose-1,6-bisphosphate Aldolase from Giardia Lamblia: Primary screen confirmation; shares compounds with Giardia FBPA inh-1; purified Giardia aldolase enzyme activity, qHTS; Potency, µM (series often up to 57.5 µM), without a hit: at the highest dose activity change, negative = inhibition, hits mostly inhibitors; 1,500 compounds, 5% hits; AID 2787, 2010; further: nearly all actives have a fitted effect of over 45% in size
Rabbit aldolase: qHTS Assay for Inhibitors of Fructose-1,6-bisphosphate Aldolase from Giardia Lamblia: Rabbit FBPA Selectivity | shares compounds with Giardia FBPA inh-1 | AID 2794, 2010 | Rabbit muscle FBPA enzyme inhibition, selectivity counter-screen | Potency, µM (doses to about 57.5 µM), for inactives: top-dose activity, negative = inhibition, most hits filed as inhibitors | 1,500 compounds, 4% hits; further: nearly all actives have a fitted effect of over 60% in size
Target sequence (P00883 whole entry, looked up): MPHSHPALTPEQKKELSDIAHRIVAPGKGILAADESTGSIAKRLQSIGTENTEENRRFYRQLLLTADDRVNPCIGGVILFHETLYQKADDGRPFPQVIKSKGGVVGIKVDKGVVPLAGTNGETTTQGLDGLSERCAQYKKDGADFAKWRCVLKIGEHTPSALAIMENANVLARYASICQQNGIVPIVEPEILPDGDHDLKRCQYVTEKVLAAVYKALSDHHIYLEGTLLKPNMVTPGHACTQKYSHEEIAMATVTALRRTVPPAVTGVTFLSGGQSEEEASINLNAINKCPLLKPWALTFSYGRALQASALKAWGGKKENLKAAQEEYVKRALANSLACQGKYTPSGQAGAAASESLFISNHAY
GAPDH counter: qHTS Assay for Inhibitors of Fructose-1,6-bisphosphate Aldolase from Giardia Lamblia: Coupling assay counterscreen confirmation | shares compounds with Giardia FBPA inh-1 | GAPDH coupling enzyme counterscreen, biochemical, qHTS | Potency, µM (titrated, usually from 57.5 µM), for inactives: top-dose activity change, negative = inhibition, actives largely listed as inhibitors | 1,500 compounds, 6% hits; further: nearly all actives have a fitted effect of over 55% in size
Active calls of the source: *; ? = inconclusive; . = not tested or not shown; [ ] = dose if it differs, or a comment. The call rests on the fitted dose curve; in most records, active means well fitted curve in the direction sought with a large enough effect; inconclusive means small, poorly fitted or top-dose-only effect, or another doubt; inactive means no such curve, though single readings can be large; an effect the other way counts as inactive or inconclusive. Unless noted, on the % scale 0 is the no-effect control and ±100 the full control effect; potency means the concentration at half of the fitted maximal effect.

SMILES | Giardia FBPA inh-1 | Cruzain inh noDet | Cruzain Triton | Giardia growth | Mammal cell tox | Giardia FBPA inh-2 | Rabbit aldolase | GAPDH counter
COCCn1c(C)c(C)c2c(NCCc3ccccc3)ncnc21 | 28µM* | . | . | -28% | ? | 1% | 1% | 12%
CC(C)OC(=O)CC1C(=O)NCCN1C(=S)NC(=O)c1cccs1 (stereo not drawn) | 5.6µM* | . | . | 4%[38.3 µM] | -2% | -2% | 4% | -2%
O=C(NCCS(=O)(=O)N1CCN(c2ccccc2F)CC1)C(c1ccccc1)c1ccccc1 | . | -8% | -1% | . | . | . | . | .
O=C1N/C(=N\N=C\c2cccnc2)SC1Cc1ccc(SC(F)F)cc1 (stereo not drawn) | 0% | -24% | 9% | . | . | . | . | .
C=CCn1c(-c2ccncc2)n[nH]c1=S | 2.5µM* | . | . | -12% | -13% | 6% | 4% | 15%
COc1ccc(CN2CCN(Cc3ccc(C)cc3)CC2)c(OC)c1 | 14µM* | . | . | 19% | 1% | 3% | 1% | -2%
CCc1nnc(NC(=O)CN2CCN(c3ccccc3OC)CC2)s1 | -27% | 2% | 4% | . | . | . | . | .
COc1ccc(N2C(=O)CC(NNc3ncc(Cl)cc3Cl)C2=O)cc1 (stereo not drawn) | 16µM* | . | . | -1%[10.4 µM] | -13% | 12% | 5% | 8%
Cn1nnc(NC(=O)c2cccs2)n1 | 2% | . | . | . | . | . | . | .
COc1ccc(NC(=O)Cn2ccn(-c3ccc(F)c(F)c3)c(=O)c2=O)cc1Cl | . | ? | -2% | . | . | . | . | .
CCN(C(=O)c1cn(-c2cccc(OC)c2)c(=O)c2ccccc12)c1ccccc1C | . | 17% | -1% | . | . | . | . | .
O=C(N/N=C/c1ccc(F)cc1)c1ccccc1 | -5% | . | . | . | . | . | . | .
O=C(C1CCCN(Cc2ccccc2F)C1)N1CCCCC1 (stereo not drawn) | 13µM* | . | . | -3%[10.4 µM] | -6% | 4% | 12% | 12%
C=CCC(CC=C)(CNC(=O)C(=O)Nc1ccc(C)cc1)c1ccccc1 | . | -2% | 0% | . | . | . | . | .
Nn1c(C2COc3ccccc3O2)n[nH]c1=S (stereo not drawn) | 6.3µM* | . | . | -15%[38.3 µM] | -4% | ? | ? | ?
COCCNC(=S)NNc1ccc(Cl)c(C(=O)O)c1 | 7.1µM* | . | . | ? | 4% | -8% | -4% | -7%
COc1ccc(-c2n[nH]c(=S)n2N)c(OC)c1 | 10µM* | . | . | -13% | 0% | 0% | 12% | 10%
Cc1ccc(/C(=N/Nc2ncnc3ccccc23)C(=O)O)cc1 | 14µM* | . | . | 16% | -1% | 8% | -12% | -4%
O=C(CCCn1c(=S)[nH]c2ccsc2c1=O)NCc1ccco1 | 16µM* | -7% | 7% | -3% | -3% | -1% | 2% | 12%
CCc1ccccc1N(C)C(=O)c1nn(C)c2c1CSc1ccccc1-2 | . | -4% | -1% | . | . | . | . | .
Cc1ccc2nc(N3CCN(c4ccc(F)cc4)CC3)c3nnnn3c2c1 | . | -10% | -2% | . | . | . | . | .
CC1=C(c2ccc(C)cc2)S(=O)(=O)N(Cc2ccc(C(=O)NCc3ccccc3)cc2)C1=O | . | ? | -5% | . | . | . | . | .
N[C@@H](CO)C(=O)NNCc1ccc(O)c(O)c1O | 5µM* | -8% | 0% | 10%[19.1 µM] | -2%[28.7 µM] | ? | ? | ?
CC1CCN(C2=C(NS(=O)(=O)c3ccc(Cl)cc3)C(=O)c3ccccc3C2=O)CC1 | ? | -18% | -6% | . | . | . | . | .
O=C(/C=C\NCC(=O)c1ccccc1)c1ccc(F)cc1 | -12% | -23% | -15% | . | . | . | . | .
SMILES | Giardia FBPA inh-1 | Cruzain inh noDet | Cruzain Triton | Giardia growth | Mammal cell tox | Giardia FBPA inh-2 | Rabbit aldolase | GAPDH counter
CCc1nc2sc3ccccc3c(=O)c2c(=O)n1Cc1ccco1 | -9% | -28% | -14% | . | . | . | . | .
COc1ccc(C)cc1NC(=O)C(OC(=O)CNC(=O)c1ccc(Oc2ccccc2)cc1)c1ccccc1 (stereo not drawn) | 1% | ? | -19% | . | . | . | . | .
CNC(=S)N/N=C/c1ccccc1OCC(=O)O | 20µM* | . | . | ? | -2% | -8% | -1% | -7%
Nc1ncnc2c1ncn2[C@H]1O[C@@H](C(=O)O)[C@@H](O)[C@H]1O | . | 7% | 1% | . | . | . | . | .
Oc1ccc(Br)cc1/C=N/NC(=S)NCCc1ccccc1 | 27% | . | . | . | . | . | . | .
CO[C@@H]1COC(=O)C/C=C\[C@@H](C)[C@H](OC)COC(=O)C/C=C\[C@H]1C | 0%[12.9 µM] | . | . | . | . | . | . | .
C=CCn1c(=O)n2ncnc2c2c3c(sc21)CCCC3 | 5% | -10% | 0% | . | . | . | . | .
